Reference: PubChem BioAssay AID1850 (Southern Research Specialized Biocontainment Screening …, 2009)
Several values for one entry are separate records, joined by “and”; a condition that tells them apart may be missing. Equal values may be shown once. Out of some 310,000 compounds screened, about 1,000 (0.32%) were called active. Not all results are given here. Measured potencies and affinities stand elsewhere. Unmarked numbers belong to inactive results. No rule for the calls is given here.

experiment: PhoP regulon inhibitors, Salmonella typhi PhoP promoter GFP reporter, confirmatory (AID 1850); settings: fluorescence, 4 h, at 50 µM, active compounds read high;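 also: 0% = induced wells with vehicle and 100% = uninduced wells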

Row | SMILES | inhibition
1 | O=C1CSC(c2ccc3c(c2)OCO3)N1c1ccc(Oc2ccccc2)cc1 (stereo not drawn) | 7.07%
2 | Fc1ccc(CSc2ccc(-c3ccco3)nn2)cc1 | 6.93%
3 | c1ccc(CSc2ccc(-c3ccco3)nn2)cc1 | 9.52%
4 | C[C@]12CCC(=O)C=C1CC[C@@H]1C2CC[C@]2(C)C(=O)CCC12 (stereo partly drawn) | -12.1%
5 | O=[N+]([O-])c1ccc(N/N=C/c2ccccc2)c(F)c1 | -8.42%
6 | O=C(CCc1nnc(Cc2ccc(-c3ccccc3)cc2)o1)NCCc1cccnc1 | -5.62%
7 | O=C(Oc1ccc(Cl)c2cccnc12)c1ccco1 | -5.73%
8 | O=C(Oc1cccc2cccnc12)c1cccc([N+](=O)[O-])c1 | 1.2%
9 | O=C(Oc1c(Cl)cc(Cl)c2cccnc12)c1cccs1 | 13.7%
10 | O=C(Oc1ccc(Cl)c2cccnc12)c1cccc([N+](=O)[O-])c1 | -4.89%
11 | O=C(Nc1cccc(Cl)c1)c1ccc(=O)[nH]n1 | 12.7%
12 | CC1CCC(NC(=O)c2nn(C)c3c2CS(=O)(=O)c2ccccc2-3)CC1 (stereo not drawn) | 5.03%
13 | COc1cccc(C(=O)NNC(=O)Cc2ccc(Cl)cc2)c1 | -3.92%
14 | CSCCC(N=C(NS(=O)(=O)c1ccc(C)cc1)c1ccccc1)C(=O)O (stereo not drawn) | -3.75%
15 | CCC(C)(C)NC(=O)CN(C(=O)c1snc(C(N)=O)c1N)c1ccc2nc(C)sc2c1 | -5.66%
16 | O=C(CCN1C(=O)C2C3C=CC(C3)C2C1=O)N1CCN(c2ccccc2F)CC1 (stereo not drawn) | 18.6%
17 | COC(=O)CSc1nc2nc(-c3cccs3)cc(C(F)(F)F)c2c(=O)[nH]1 | -1.37%
18 | CCOC(=O)c1cc2c(cn1)[nH]c1ccccc12 | 9.76% and 5.1%
19 | CNC(=O)c1cc2c(cn1)[nH]c1ccccc12 | 3.35%
20 | CCOC(=O)CCC(=O)Nc1ccc(S(=O)(=O)Nc2cc(OC)nc(OC)n2)cc1 | -6.86%
21 | Cc1cc(C)c2c3c(sc2n1)C(=O)N(C)CC(=O)N3 | -4.13%
22 | C/C(N)=C(/C#N)C(=O)COC(=O)CCC1CCCC1 | 0.41%
23 | N#CCC(=O)Nc1ccc(C(=O)N2CCN(c3ccccn3)CC2)cc1 | 14.2%
24 | CN(C)c1ccc(CN(Cc2ccco2)C(=O)c2ccco2)cc1 | -2.38%

Row | SMILES | inhibition
25 | CS(=O)(=O)N1CCC(Oc2ccccc2C(=O)NC2CCCCCC2)CC1 | -17.3%
26 | CC(=O)c1cnc(Nc2cccc(C)c2)s1 | -8.01%
27 | Cn1c(CNC(=O)CNS(=O)(=O)c2ccc(Br)cc2)cc(=O)n(C)c1=O | -1.92%
28 | CC(C)c1ccc(OCC(=O)NNC(=S)NC(=O)c2cccs2)c(Br)c1 | -8.98%
29 | COc1ccc2oc(C(=O)OCC(=O)N(C)CC(=O)Nc3ccc(C)cc3)c(C)c2c1 | 6.55%
30 | CC1CCN(C(=O)c2ccc([N+](=O)[O-])o2)CC1 | 5.43%
31 | O=C(c1ccc([N+](=O)[O-])o1)N1CCN(Cc2ccccc2)CC1 | -0.17%
32 | COc1ccc(C(=O)Nc2ccc(N3CCCC3)cc2)cc1 | -0.89%
33 | COc1ccccc1NC(=O)COc1ccc(C(=O)OCC(=O)NC(C)(C)C)cc1OC | -5.27%
34 | NC(N)=N/N=C/c1ccc(OCc2ccccc2)cc1 | 17%
35 | FCCCOc1ccc(/C=N/OCc2ccc(Cl)cc2Cl)cc1 | 14.7%
36 | Clc1ccccc1COc1ccc(/C=N/n2cnnc2)cc1 | -10.4%
37 | COc1cc(/C=N/N=C(N)N)ccc1OCc1ccccc1Cl | -7.28%
38 | NC(N)=N/N=C/c1ccc(Cl)cc1Cl | 14.2%
39 | COc1cc(/C=N/N=C(N)N)ccc1OCc1ccc(Cl)cc1 | 49.6%
40 | CCCCCCCNC(=O)C1CC(=O)N(C)C(=Nc2ccc(OC)cc2)S1 (stereo not drawn) | -2.09%
41 | CCOc1cc(C(=O)OC(C)C(=O)Nc2ccc(S(N)(=O)=O)cc2)ccc1OCC(=O)N1CCOCC1 (stereo not drawn) | 8.2%
42 | CC(C)CN1C2CCCC1CC(NC(=O)c1ccc([N+](=O)[O-])cc1)C2 (stereo not drawn) | 3.6%
43 | N/C(=N\NS(=O)(=O)c1ccccc1C(F)(F)F)c1ccccn1 | 2.11%
44 | COc1cccc(C(=O)Nc2c3c(nc4c2CCC4)CCCC3)c1 | -0.613%
45 | CC(C)(C)C1CCC(C(=O)OCC(=O)N2CCN(C(=O)c3ccco3)CC2)CC1 (stereo not drawn) | -8.5%
46 | O=c1c(C=NCc2cccnc2)c(C(F)(F)F)[nH]n1-c1nc2ccccc2s1 | 2.08%
47 | COC(=O)C1=C(C)Nc2c(c(=O)n(C)c(=O)n2C)C1c1ccc(Cl)cc1 (stereo not drawn) | 0.17%
48 | CC(=O)c1sc(-c2ccccn2)nc1C | 3.14%
